# Results filed as inconclusive are left out. Where a call stands in place of a potency, no number is given. Active and inactive are the calls of the source. Calls follow the shape of the dose curve; as a rule, active = well fitted inhibition curve with a large enough effect; inconclusive = small, poorly fitted or top-dose-only effect; inactive = flat fitted curve, though single readings scatter.
# System: Zika virus NS2B-NS3 protease
# Experiment: Primary screen GU AMC qHTS for Zika virus inhibitors (AID 1347154); also: nearly all actives have a fitted effect of over 70% in size
# Conditions: Zika NS2B-NS3 unlinked protease, AMC fluorogenic substrate; series mostly up to 54.1 µM
# Excerpt: Avindra Nath, Ph.D., National Institute of Neurological Disorders and Stroke (NINDS), Bethesda, MD
# Radhakrishnan Padmanabhan, Ph.D., Georgetown University (GU), Washington D.C.
# Zika Virus causes congenital defects, including microcephaly and is associated with Guillain-Barre syndrome, eningoencephalitis and myelitis in infected adult. […] Using a target-based approach, we hope to establish a screening paradigm to uncover novel, cell-active NS2B-NS3 protease (Zika Virus) specific inhibitors from NCATS' collection of small molecules using qHTS.
# Early Translation Branch (ETB)
# National Center for Advancing Translational Sciences (NCATS), Rockville, MD
# National Institute of Health (NIH), Bethesda, Maryland
# Padmanabhan lab provided the NS2B hydrophilic domain and NS3 protease domain in a noncovalent complex used for the unlinked assay. Control compound aprotinin is obtained from Thermo Scientific (#78432; Waltham, Massachusetts). NS2B-NS3 AMC substrate (Bz-Nle-Lys-Arg-Arg-AMC; Nle-KRR-AMC) purchased from Bachem (#I-1995; Torrance, CA). Ac-VKTGKR-AMC purchased from Genscript or Bachem, Ac-FAAGKR-AMC purchased from Genscript, Ac-GLVKRR-AMC purchased from Genscript, Ac-LKKR-AMC purchased from Genscript.
# GU AMC unlinked NS2B-NS3 protease qHTS protocol
# Briefly, 3 microL of Zika virus unlinked NS2B-NS3 protease (25 nM for linked final concentration), in assay buffer (10 mM Tris-HCl pH 8.0 with 0.01% Tween 20) was dispensed into a 1,536-well solid-bottom black plate (Greiner Bio One, Monroe, NC). […] Plates were then read immediately on a ViewLux High-throughput CCD imager (PerkinElmer, Waltham, MA) equipped with standard UV fluorescence optics (340(30) nm excitation, 450(20) nm emission) then incubated (room temperature, protected from light) for 15 minutes (~20% conversion). The change in fluorescence intensity over the 15-minute reaction period was normalized against no-inhibitor and no-enzyme controls and the resulting percent inhibition data were fitted to a 4-parameter Hill equation. Aprotinin was used as the intraplate control.
SMILES,Potency,"activity change, negative = inhibition"
O=C(O)COc1ccc(OCCNC[C@H](O)COc2ccccc2)cc1,inactive,
COc1ccccc1N1CCN(C[C@@H]2CN3C(=O)N(C)c4ccccc4C3=N2)CC1,inactive,
Nc1c(S(=O)(=O)O)cc(Nc2ccc(Cl)cc2)c2c1C(=O)c1ccccc1C2=O,inactive,
OC[C@H]1OC([S-])[C@H](O)[C@@H](O)[C@H]1O.[Au+] (stereo not given in full),inactive,
COCCNC(=O)COc1ccc(OCCNC[C@H](O)COc2ccccc2)cc1,inactive,
N[C@@H](Cc1cc(CP(=O)(O)O)cc(-c2ccccc2Cl)c1)C(=O)O,inactive,
CCCCCC#CCC#CCC#CCC#CCCCC(=O)O,inactive,
O=c1oc(-c2ccc(C(F)(F)F)cc2)nn1Cc1cc(Cl)ccc1O,inactive,
CCCCCCCC(=O)OC[C@H](CO)OC(=O)CCCCCCC,,4.76% [at 6.83 µM] (inactive)
N#CC(=C(/N)Sc1ccccc1N)/C(C#N)=C(/N)Sc1ccccc1N,inactive,
COc1ccc(Cl)cc1N=Nc1ncc[nH]1,inactive,
C=C1O[C@@](CO)(n2cnc3c(N)ncnc32)[C@H](O)[C@@H]1O,inactive,
C=C[C@@]1(C)CC(=O)[C@@]2(O)[C@@]3(C)[C@@H](O)CCC(C)(C)[C@@H]3[C@H](O)[C@H](OC(C)=O)[C@@]2(C)O1,inactive,
CNC(=O)[C@H]1O[C@@H](n2cnc3c(NCc4cccc(I)c4)nc(Cl)nc32)[C@H](O)[C@@H]1O,inactive,
O=Cc1c2[nH]c3ccccc3c2cc2[nH]c3ccccc3c12,inactive,
Cc1cccc(/C=C\c2ccccc2)n1,inactive,
Cc1ccc(OCC(O)C(C)NC(C)C)c2c1CCC2 (stereo not given),inactive,
C=CCN1CCc2cc(O)c(O)cc2[C@H](c2ccccc2)C1,inactive,
C[C@@H]1Nc2ccc(Cl)cc2S(=O)(=O)N1,inactive,
NS(=O)(=O)c1cc2c(cc1Cl)N[C@@H]([C@@H]1C[C@@H]3C=C[C@H]1C3)NS2(=O)=O,inactive,

SMILES,Potency,"activity change, negative = inhibition"
Cc1cc2nc3c(=O)[nH]c(=O)nc-3n(C)c2cc1C=O,inactive,
N[C@@H](Cn1cc(I)c(=O)n(Cc2ccc(C(=O)O)cc2)c1=O)C(=O)O,inactive,
O=[N+]([O-])c1ccc(CSc2ncnc3c2ncn3C2OC(CO)C(O)C2O)cc1 (stereo not given),inactive,
CCCn1c(=O)[nH]c2nc(-c3ccc(S(=O)(=O)O)cc3)[nH]c2c1=O,inactive,
O=C(O)C(Cc1ccc2c(c1)oc1ccccc12)NCP(=O)(O)O (stereo not given),inactive,
CC(=O)Nc1ccc(OC[C@@H](O)CNC(C)C)cc1,inactive,
CCCCC/C=C\C\C=C/C=C/C=C/[C@@H](SCC(NC(C)=O)C(=O)O)[C@@H](O)CCCC(=O)O (stereo not given in full),,13.7% [at 0.59 µM] (inactive)
C[C@@]12C(=O)OC(=O)[C@@]1(C)[C@@H]1CC[C@@H]2O1,inactive,
CNC(=S)NCCCCc1cnc[nH]1,inactive,
N[C@@H](Cn1cc(F)c(=O)[nH]c1=O)C(=O)O,inactive,
NCCCCCCNS(=O)(=O)c1cccc2ccccc12,inactive,
CCCCCCCCCCCCCCCC(=O)C(F)(F)F,inactive,
c1ccc2oc(C3=NCCN3)cc2c1,inactive,
O[C@@H](c1ccccc1)C1CCN(CCc2ccccc2)CC1,inactive,
CCC(C)(C)N=C(NC#N)Nc1cccnc1,inactive,
O=C(NCCCCN1CCN(c2cccc(Cl)c2Cl)CC1)c1ccc2c(c1)Cc1ccccc1-2,inactive,
NC(CCC(=O)NCS(=O)(=O)O)C(=O)O (stereo not given),inactive,
CN(C)CCCCSC(=N)N,inactive,
CC(C)NC[C@@H](O)COc1ccc(CCOCC2CC2)cc1,inactive,
CC(=O)N(O)[C@@H]1c2cc(C#N)ccc2OC(C)(C)[C@H]1O,inactive,

# From PubChem BioAssay (NCATS)
